Measured values from PubChem BioAssay (EPA / NIEHS).
Inconclusive results are not listed. Calls of active or inactive are those of the source. How the source made its calls, unless noted: active means hit-call score of the fitted dose curve at least 0.9, where 1 is the maximum; inactive means score below 0.9.

Tests used:
[1] = read-out: NAD(P)H dehydrogenase [quinone] 1 (NQO1), NQO1 (gene 1728); assay: LTEA_HepaRG_NQO1: Life Technologies and Expression Analysis (LTEA) Assay for NAD(P)H dehydrogenase [quinone] 1 (NQO1) using HepaRG (AID 2283526); conditions: mRNA level, 48 h; actives raise or lower the signal
How it was run: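 HepaRG, 48 h post-plating → serum-free induction medium → test chemical 48 h (duplicate, 100 uM top, half-log x8, 0.5% DMSO) → RNA isolation → qRT-PCR, ACTB/GAPDH/POLR2A normalization; bidirectional curve fit vs DMSO baseline.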

[2] = read-out: Nuclear factor erythroid 2-related factor 2 (Homo sapiens) (UniProt Q16236); assay: LTEA_HepaRG_NFE2L2: Life Technologies and Expression Analysis (LTEA) Assay for Nuclear factor erythroid 2-related factor 2 (NFE2L2) Transcription Factor using HepaRG (AID 2283527); conditions: mRNA level, 48 h; actives raise or lower the signal
How it was run: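 Differentiated human HepaRG cells in serum-free induction medium were exposed for 48 h to eight concentrations (top 100 uM, half-log dilutions, 0.5% DMSO), in duplicate. NFE2L2 mRNA was quantified by TaqMan qRT-PCR, normalized to ACTB, GAPDH and POLR2A, with bidirectional fitting versus DMSO.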

[3] = read-out: succinate dehydrogenase complex iron sulfur subunit B (SDHB), SDHB (gene 6390); assay: LTEA_HepaRG_SDHB: Life Technologies and Expression Analysis (LTEA) Assay for succinate dehydrogenase complex iron sulfur subunit B (SDHB) using HepaRG (AID 2283528); conditions: mRNA level, 48 h; actives raise or lower the signal
How it was run: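 A human HepaRG culture in serum-free induction medium received test chemicals for 48 h over an eight-point range capped at 100 uM. SDHB expression change was quantified by qRT-PCR.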

[4] = read-out: Signal transducer and activator of transcription 3 (Homo sapiens) (UniProt P40763); assay: LTEA_HepaRG_STAT3: Life Technologies and Expression Analysis (LTEA) Assay for Signal transducer and activator of transcription (STAT3) using HepaRG (AID 2283529); conditions: mRNA level, 48 h; actives raise or lower the signal
How it was run: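 Differentiated human HepaRG cells in serum-free induction medium were exposed in duplicate for 48 h to eight half-log concentrations up to 100 uM in 0.5% DMSO. STAT3 mRNA was quantified by TaqMan qRT-PCR, normalized to ACTB, GAPDH and POLR2A, and fitted bidirectionally against DMSO.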

[5] = read-out: solute carrier (SLCO1B1), SLCO1B1 (gene 10599); assay: LTEA_HepaRG_SLCO1B1: Life Technologies and Expression Analysis (LTEA) Assay for solute carrier (SLCO1B1) using HepaRG (AID 2283530); conditions: mRNA level, 48 h; actives raise or lower the signal
How it was run: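 Differentiated human HepaRG cells, plated 48 h, switched to serum-free induction medium and exposed in duplicate for 48 h to 8 half-log concentrations (top 100 uM) in 0.5% DMSO. SLCO1B1 mRNA by TaqMan qRT-PCR, normalized to ACTB/GAPDH/POLR2A.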

[6] = read-out: sulfotransferase 2A1 (SULT2A1), SULT2A1 (gene 6822); assay: LTEA_HepaRG_SULT2A1: Life Technologies and Expression Analysis (LTEA) Assay for sulfotransferase 2A1 (SULT2A1) using HepaRG (AID 2283531); conditions: mRNA level, 48 h; actives raise or lower the signal
How it was run: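 Differentiated human HepaRG cells in serum-free induction medium were exposed for 48 h to eight half-log concentrations (top 100 uM, 0.5% DMSO). SULT2A1 mRNA was measured by qRT-PCR, normalized to ACTB, GAPDH and POLR2A, and fitted bidirectionally against DMSO.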

[7] = read-out: Transforming Growth Factor (TGFA), TGFA (gene 7039); assay: LTEA_HepaRG_TGFA: Life Technologies and Expression Analysis (LTEA) Assay for Transforming Growth Factor (TGFA) using HepaRG (AID 2283532); conditions: mRNA level, 48 h; actives raise or lower the signal
How it was run: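 Differentiated human HepaRG cells, plated 48 h then switched to serum-free induction medium, were exposed in duplicate for 48 h to 8-point half-log series from 100 uM in 0.5% DMSO. TGFA mRNA measured by qRT-PCR, normalized to ACTB/GAPDH/POLR2A, bidirectional fit versus DMSO.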

[8] = read-out: Transforming Growth Factor (TGFB1), TGFB1 (gene 7040); assay: LTEA_HepaRG_TGFB1: Life Technologies and Expression Analysis (LTEA) Assay for Transforming Growth Factor (TGFB1) Transporter using HepaRG (AID 2283533); conditions: mRNA level, 48 h; actives raise or lower the signal
How it was run: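 Differentiated human HepaRG cells in serum-free induction medium were exposed in duplicate for 48 h to eight concentrations (top 100 uM, half-log steps, 0.5% DMSO). TGFB1 mRNA was quantified by qRT-PCR, normalized to ACTB, GAPDH, POLR2A, and fitted bidirectionally against DMSO.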

TIMP1, TIMP1 (gene 7076) = assay: LTEA_HepaRG_TIMP1: Life Technologies and Expression Analysis (LTEA) Assay for TIMP1 using HepaRG (AID 2283534); conditions: mRNA level, 48 h; actives raise or lower the signal;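 further: TaqMan qRT-PCR signal normalized to ACTB GAPDH and POLR2A housekeeping genes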
How it was run: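 Differentiated human HepaRG cells in serum-free induction medium were exposed 48 h to chemicals (8 half-log concentrations, top 100 uM, 0.5% DMSO). TIMP1 mRNA was quantified by TaqMan qRT-PCR, normalized to ACTB/GAPDH/POLR2A; bidirectional fit versus DMSO.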

[9] = read-out: Tumor necrosis factor receptor 1 (TNFRSF1A), TNFRSF1A (gene 7132); assay: LTEA_HepaRG_TNFRSF1A: Life Technologies and Expression Analysis (LTEA) Assay for Tumor necrosis factor receptor 1 (TNFRSF1A) using HepaRG (AID 2283535); conditions: mRNA level, 48 h; actives raise or lower the signal
How it was run: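 Differentiated human HepaRG cells were exposed in duplicate for 48 h in serum-free induction medium to eight concentrations (top 100 uM, half-log steps, 0.5% DMSO). TNFRSF1A mRNA was quantified by qRT-PCR, normalized to ACTB, GAPDH and POLR2A, then fitted bidirectionally against DMSO.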

[10] = read-out: Thyroid Hormone Responsive (THRSP), THRSP (gene 7069); assay: LTEA_HepaRG_THRSP: Life Technologies and Expression Analysis (LTEA) Assay for Thyroid Hormone Responsive (THRSP) using HepaRG (AID 2283536); conditions: mRNA level, 48 h; actives raise or lower the signal
How it was run: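 Differentiated human HepaRG cells were exposed in duplicate for 48 h in serum-free induction medium to eight concentrations (top 100 uM, half-log steps, 0.5% DMSO). Expression was quantified by TaqMan qRT-PCR, normalized to ACTB, GAPDH and POLR2A, with bidirectional fitting against DMSO.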

[11] = read-out: UDP glucuronosyltransferase (UGT1A1), UGT1A1 (gene 54658); assay: LTEA_HepaRG_UGT1A1: Life Technologies and Expression Analysis (LTEA) Assay for UDP glucuronosyltransferase (UGT1A1) using HepaRG (AID 2283538); conditions: mRNA level, 48 h; actives raise or lower the signal
How it was run: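 Readout is UGT1A1 transcript level by qRT-PCR, normalized to three housekeeping genes, after 48 h chemical treatment of HepaRG cells. Concentrations ran from 100 uM down in half-log steps with 0.5% DMSO, and gain or loss relative to DMSO was fitted.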

[12] = read-out: UDP glucuronosyltransferase (UGT1A6), UGT1A6 (gene 54578); assay: LTEA_HepaRG_UGT1A6: Life Technologies and Expression Analysis (LTEA) Assay for UDP glucuronosyltransferase (UGT1A6) using HepaRG (AID 2283539); conditions: mRNA level, 48 h; actives raise or lower the signal
How it was run: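 Human HepaRG cells were dosed for 48 h in serum-free induction medium with 0.5% DMSO vehicle, eight-point half-log series from 100 uM, in duplicate. UGT1A6 mRNA was measured by qRT-PCR, normalized to ACTB, GAPDH, POLR2A, and fitted bidirectionally against DMSO.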

[13] = read-out: X-box binding protein 1 (XBP1), XBP1 (gene 7494); assay: LTEA_HepaRG_XBP1: Life Technologies and Expression Analysis (LTEA) Assay for X-box binding protein 1 (XBP1) using HepaRG (AID 2283540); conditions: mRNA level, 48 h; actives raise or lower the signal
How it was run: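 Differentiated human HepaRG cells in serum-free induction medium were exposed in duplicate for 48 h to eight half-log concentrations up to 100 uM in 0.5% DMSO. XBP1 mRNA was quantified by qRT-PCR, normalised to ACTB, GAPDH and POLR2A, with bidirectional fitting against DMSO.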

[14] = LTEA_HepaRG_LDH_cytotoxicity: Cytotoxicity Assessment in the Life Technologies and Expression Analysis (LTEA) Assay (AID 2283563; active means hit-call score of the fitted dose curve at least 0.9, where 1 is the maximum;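 on AC50: LDH activity released into spent culture medium as a marker of cell death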)
How it was run: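 Differentiated human HepaRG cells, plated 48 h beforehand, were switched to serum-free induction medium and exposed for 48 h to eight half-log concentrations (top 100 uM) in 0.5% DMSO. LDH was measured in spent medium; activity was fitted relative to DMSO vehicle.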

[15] = read-out: Cellular tumor antigen p53 (Homo sapiens) (UniProt P04637); assay: LTEA_HepaRG_TP53: Life Technologies and Expression Analysis (LTEA) Assay for Tumor Protein P53 (TP53) using HepaRG (AID 2283537); conditions: mRNA level, 48 h; actives raise or lower the signal
How it was run: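 Gain or loss of TP53 mRNA signal is scored relative to 0.5% DMSO after 48 h chemical treatment of HepaRG liver cells, tested in duplicate at eight half-log concentrations up to 100 uM.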

[16] = target: Cellular tumor antigen p53 (Homo sapiens) (UniProt P04637); assay: TOX21_p53_BLA_p2_ratio: Tox21 HCT-116 p53 Agonism Beta-lactamase Assay, Ratio, Phase 2 (AID 2283592; active means hit-call score of the fitted dose curve at least 0.9, where 1 is the maximum)
Cellular tumor antigen p53 (Homo sapiens), sequence (P04637 whole entry, looked up): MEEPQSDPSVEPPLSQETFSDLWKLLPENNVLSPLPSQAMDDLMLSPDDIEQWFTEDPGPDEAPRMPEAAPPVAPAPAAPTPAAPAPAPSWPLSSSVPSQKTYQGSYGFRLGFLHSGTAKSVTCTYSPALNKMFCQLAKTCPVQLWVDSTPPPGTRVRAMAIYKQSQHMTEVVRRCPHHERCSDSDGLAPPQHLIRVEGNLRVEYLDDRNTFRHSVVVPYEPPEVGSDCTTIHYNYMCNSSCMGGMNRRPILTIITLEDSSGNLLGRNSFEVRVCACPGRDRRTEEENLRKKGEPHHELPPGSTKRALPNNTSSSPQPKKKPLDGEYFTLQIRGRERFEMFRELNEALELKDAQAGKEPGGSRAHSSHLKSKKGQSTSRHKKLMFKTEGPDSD
How it was run: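 HCT116 cells carrying a p53-responsive beta-lactamase reporter were plated, incubated 5 h at 37C, then dosed with compounds in DMSO (217-fold dilution) for 16 h. CCF4-AM substrate was added for 2 h at room temperature; the 460/530 nm emission ratio gave gain-of-signal activity relative to DMSO.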

[17] = TOX21_p53_BLA_p3_viability: Viability Assessment in the Tox21 HCT-116 p53 Agonism Beta-lactamase Assay, Phase 3 (AID 2283593; active means hit-call score of the fitted dose curve at least 0.9, where 1 is the maximum;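 further: cells exposed to compound for 16 h before reading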)
How it was run: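 HCT-116 cells (4000/well) rested 5 h at 37C, then got DMSO compounds by pin tool (217-fold dilution) for 16 h at 37C, 5% CO2. After the bla read, CellTiter-Glo was added and luminescence read at 30 min, room temperature.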

[18] = TOX21_p53_BLA_p2_viability: Viability Assessment in the Tox21 HCT-116 p53 Agonism Beta-lactamase Assay, Phase 2 (AID 2283591; active means hit-call score of the fitted dose curve at least 0.9, where 1 is the maximum;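 further: compound exposure lasted 16 h at 37 °C; actives lower the ATP signal meaning cytotoxicity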)
How it was run: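 HCT-116 p53-bla cells (4000/well) rested 5 h at 37C, then received compounds in DMSO (217-fold dilution) for 16 h at 37C, 5% CO2. After the CCF4 read, CellTiter-Glo was added; ATP luminescence was read after 30 min at room temperature.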

Measured: AC50

Signal transducer and activator of transcription 3 (Homo sapiens), sequence (P40763 whole entry, looked up): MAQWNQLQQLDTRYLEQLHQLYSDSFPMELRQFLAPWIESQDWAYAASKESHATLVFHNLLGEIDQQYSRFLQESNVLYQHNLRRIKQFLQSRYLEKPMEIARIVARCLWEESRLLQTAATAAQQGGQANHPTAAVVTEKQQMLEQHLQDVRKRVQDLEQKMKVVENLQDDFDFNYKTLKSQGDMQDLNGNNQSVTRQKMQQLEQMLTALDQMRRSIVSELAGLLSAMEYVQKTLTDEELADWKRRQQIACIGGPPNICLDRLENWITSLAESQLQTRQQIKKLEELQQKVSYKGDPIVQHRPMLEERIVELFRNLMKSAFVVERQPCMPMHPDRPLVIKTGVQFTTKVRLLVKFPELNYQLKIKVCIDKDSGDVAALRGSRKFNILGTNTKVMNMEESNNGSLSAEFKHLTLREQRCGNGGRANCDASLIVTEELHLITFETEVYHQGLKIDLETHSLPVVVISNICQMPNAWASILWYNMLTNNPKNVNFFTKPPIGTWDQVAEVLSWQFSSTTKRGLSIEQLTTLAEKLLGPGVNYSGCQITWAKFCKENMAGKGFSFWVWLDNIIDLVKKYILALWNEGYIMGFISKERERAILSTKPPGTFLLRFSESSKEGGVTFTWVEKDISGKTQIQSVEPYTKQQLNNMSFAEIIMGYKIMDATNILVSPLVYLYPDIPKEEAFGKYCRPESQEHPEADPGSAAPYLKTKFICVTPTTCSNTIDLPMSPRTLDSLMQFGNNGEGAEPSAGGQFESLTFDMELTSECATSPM
Nuclear factor erythroid 2-related factor 2 (Homo sapiens), sequence (Q16236 whole entry, looked up): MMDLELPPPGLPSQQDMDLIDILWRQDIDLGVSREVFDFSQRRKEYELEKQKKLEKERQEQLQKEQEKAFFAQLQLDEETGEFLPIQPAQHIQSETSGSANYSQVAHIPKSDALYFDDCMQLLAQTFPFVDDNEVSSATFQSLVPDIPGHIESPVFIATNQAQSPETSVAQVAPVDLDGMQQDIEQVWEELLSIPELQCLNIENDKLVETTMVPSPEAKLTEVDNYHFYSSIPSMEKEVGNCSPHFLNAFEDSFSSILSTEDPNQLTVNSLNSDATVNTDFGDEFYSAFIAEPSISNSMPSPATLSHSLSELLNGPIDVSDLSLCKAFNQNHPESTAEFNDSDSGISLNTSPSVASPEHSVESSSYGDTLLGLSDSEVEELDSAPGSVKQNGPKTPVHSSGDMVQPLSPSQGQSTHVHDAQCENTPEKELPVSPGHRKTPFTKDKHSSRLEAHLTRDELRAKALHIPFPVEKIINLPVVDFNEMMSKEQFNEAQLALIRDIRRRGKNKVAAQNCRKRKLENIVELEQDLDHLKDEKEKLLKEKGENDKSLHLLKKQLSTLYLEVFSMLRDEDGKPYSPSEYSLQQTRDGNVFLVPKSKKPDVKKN

CC(C)=CC1C(C(=O)OCc2coc(Cc3ccccc3)c2)C1(C)C (stereo not given)
active: [11] 39.4 µM
not listed: [15] | [16] | [17] | [18]
inactive: all other assays above

CCOc1nc(C(Cl)(Cl)Cl)ns1
active: [1] 0.993 µM | [2] 1.12 µM | [4] 50 µM | [5] 1.88 µM | [7] 1.14 µM | [8] 0.687 µM | [10] 1.06 µM | [15] 1.01 µM | [13] 0.83 µM
inactive: [3] | [6] | TIMP1, TIMP1 (gene 7076) | [9] | [11] | [12] | [14] | [16] | [17]

Clc1cccc(C(Cl)(Cl)Cl)n1
active: [11] 50 µM
not listed: [16]
inactive: all other assays above

CC(C)N1C(=O)N(c2ccccc2)CSC1=NC(C)(C)C
active: [3] 50 µM | [6] 96.5 µM | [7] 79.4 µM | [15] 76.2 µM | [11] 88.8 µM | [12] 85.1 µM | [14] 84.1 µM | [18] 84.6 µM
inactive: all other assays above

O=C(O)c1c(Cl)ccc2cc(Cl)cnc12
not listed: [15] | [16] | [17] | [18]
inactive: all other assays above

CS(=O)(=O)c1cc(C(F)(F)F)ccc1C(=O)c1cnoc1C1CC1
not listed: [6] | [16] | [17]
inactive: all other assays above

CC(C)N1C(=O)c2ccccc2NS1(=O)=O
inactive: all assays above
